# Several values for one entry are separate records, joined by “and”; a condition that tells them apart may be missing. Equal values may be shown once. This is part of a sample that, as a whole, favours compounds with a hit. Of some 83,000 tested, about 20% had one in any assay.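 The test compound was applied at a single concentration to cells in 96-well plates for 48 hours, and percent growth was recorded.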 Activity calls are given as the source filed them. How the source made its calls: active means growth percent below 10; inactive means the rest.
# Test system: MDA-MB-468 breast
# Assay: NCI-60 one-dose screen, 48 h (100 = growth as untreated, 0 = no growth, -100 = all killed)
# Details: 10 µM unless noted
row,Compound,growth
1,CC(=O)OC[C@]12CC[C@H]3[C@@H](C[C@H]4O[C@]45CC=CC(=O)[C@]35C)[C@]1(O)CC[C@@]2(O)[C@@](C)(O)C1CC(C)=C(C)C(=O)O1 (stereo partly drawn),-52.8% (active)
2,O=C(Nc1ccccc1)Nc1ccc2cc3ccc(NC(=O)Nc4ccccc4)cc3nc2c1,-57.8% (active)
3,O=C1/C(=C/c2ccc(F)cc2)CN(Cc2cn(CCNc3ccnc4cc(Cl)ccc34)nn2)C/C1=C\c1ccc(F)cc1,-64.2% (active)
4,COc1cc2c(c(OC)c1OC)-c1ccc(NNC(N)=S)c(=O)cc1[C@@H](NC(C)=O)CC2,-14.2% (active)
5,CCOc1cc2ncc(C#N)c(Nc3ccc(F)c(Cl)c3)c2cc1NC(=O)CC1CCSS1 (stereo not drawn),-74.2% (active)
6,O=C(O)Cc1cc(=O)[nH]n(-c2ccccc2)c1=O,102% (inactive)
7,FC(F)(F)c1cn(CC2CNC2)c2ncnc(Cl)c12,111% (inactive)
8,Oc1ccc(Cl)cc1/C=N\NC(=S)N/N=C/c1cc(Cl)ccc1O,1.29% (active)
9,N#Cc1c(-c2ccccc2)[nH]c2ncc(-c3ccccc3)n2c1=O,91.8% (inactive)
10,Cc1ccc(S(N)(=O)=O)cc1Cl,111% (inactive)
11,Clc1ccc(-c2csc(N/N=C/c3nc4ccccc4n3C3CC3)n2)cc1,90.1% (inactive)
12,COc1ccc(CN2C(=O)/C(=C\c3cc(OC)c(OC)c(OC)c3)c3cc(OC)ccc32)cc1,14% (inactive)
13,Cc1nc(-n2[nH]c(=O)ccc2=O)sc1N=Nc1ccccc1,93.8% (inactive)
14,Nc1ccc(Cl)c(S(=O)(=O)O)c1,99.3% (inactive)
15,COC1=CC(=O)c2nc(Cl)ccc2C1=O,-51% (active)
16,Nc1ccc2c(c1)/C(=N/O)c1cc([N+](=O)[O-])ccc1-2,89.8% (inactive)
17,Cc1ccc2nc3c(cc2c1)CSc1nnc(-c2ccc[nH]c2=S)n1N3,111% (inactive)
18,CC(=O)/C(=C/c1ccc(Cl)cc1)C(=O)c1ccccc1,96.9% (inactive)
19,Nc1c(C(=O)Nc2c(Cl)cccc2Cl)sc2nc3c(cc12)CCCC3,82.3% (inactive)
20,COc1ccc(/C=C(\C#N)c2ccccc2)cc1,91.2% (inactive)
21,CC1(C)CC(=O)C2=C(C1)N(c1ccc(OC(F)(F)F)cc1)C(N)=C(C#N)C2c1ccc(Cl)cc1 (stereo not drawn),93.1% (inactive)
22,C(=C\c1nccc2c1[nH]c1ccccc12)/c1ccccc1,-54% (active)

row,Compound,growth
1,O=[N+]([O-])c1ccc(/C=N\Nc2ccccc2)cc1,94.7% (inactive)
2,Cc1ccc(C(=O)CSc2nc3ccccc3c(=O)n2C)cc1,82.6% (inactive)
3,CCOC(=O)c1ccc(NC(=O)c2nc(-c3cc(OC)c(OC)c(OC)c3)n(-c3ccc(Cl)cc3)n2)cc1,107% (inactive)
4,CCCCc1nc(Cl)c(C2CC(c3ccc(S(N)(=O)=O)cc3)=NN2c2cc(Cl)cc(Cl)c2)[nH]1 (stereo not drawn),22.1% (inactive)
5,O=c1oc2ccccc2cc1-c1cc(-c2ccc(-c3cc(-c4cc5ccccc5oc4=O)nc(-c4cc5ccccc5oc4=O)c3)cc2)cc(-c2cc3ccccc3oc2=O)n1,84.3% (inactive)
6,COc1ccc2c(c1)CC[C@@H]1[C@@H]2CC[C@]2(C)[C@@H](O)C(=O)C[C@@H]12,109% (inactive)
7,CN1CCN(c2ccc(Nc3nc(NCCCNS(=O)(=O)c4cccc(F)c4)c4sccc4n3)cc2)CC1,-5.96% (active)
8,O=[N+]([O-])c1cccc2ccc(N/N=C/c3ccccc3O)nc12,4.06% (active) and 89.3% (inactive)
9,O=[N+]([O-])c1cc(NS(=O)(=O)c2ccccc2)ccc1NS(=O)(=O)c1ccccc1,92.9% (inactive)
10,COc1cccc(NC(=O)c2sc3nc4c(cc3c2N)CCCC4)c1,9.67% (active)
11,COc1cc(-c2nc3ccc(-c4nnc(SCC(=O)Nc5ccc(C(C)=O)cc5)o4)cc3[nH]2)cc(OC)c1OC,101% (inactive)
12,O=S(=O)(Nc1nccs1)c1ccc(Nc2nc(-c3ccncc3)cs2)cc1,101% (inactive)
13,CN1CCC2(CC1)N=C(SCC(=O)Nc1cnc3ccccc3c1)C(c1ccc(Br)cc1)=N2,-43.8% (active)
14,O=C1ON=[N+](c2ccc(Cc3ccc([N+]4=NOC(=O)C4CN4CCOCC4)cc3)cc2)C1CN1CCOCC1 (stereo not drawn),11.4% (inactive)
15,CCOC(=O)CSc1c(-c2ccccc2)c2cc(Cl)ccc2[nH]c1=O,98% (inactive)
16,Oc1ccc(N=Nc2ccc(N=Nc3ccccc3)cc2)cc1,83.1% (inactive)
17,CCC(O)c1ccccc1 (stereo not drawn),108% (inactive) and 97.6% (inactive)
18,N#CCCc1ccc(O)cc1,104% (inactive)
19,CCOC(=O)c1cc(C(=O)c2ccc(OC)c(OC)c2)n2c1ccc1ccccc12,97% (inactive)
20,CC/C=C\CCC/C=C1/C(=O)C=C[C@@H]1C/C=C\CCCC(=O)OC,68.7% (inactive)
21,O=C1c2cccnc2-c2ncccc21,100% [100 µM] (inactive)

# From PubChem BioAssay (NCI)
